Experimental data as given in PubChem BioAssay (NCI).
This is part of a sample that, as a whole, favours compounds with a hit. Of some 83,000 tested, about 20% had one in any assay.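 Plates (96-well) were seeded with cells, treated with compound at one concentration, and incubated for 48 hours before percent growth was determined.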 A number with no mark means an inactive call. The source made the active and inactive calls. Rule for the calls: active = growth percent below 10; inactive = the rest.

System: HL-60(TB) leukemia
Test: NCI-60 one-dose screen, 48 h (100 = growth as untreated, 0 = no growth, -100 = all killed)
Details: 10 µM unless noted

Going from Cc1cccc(C)c1Nc1nnc(-c2c[nH]c3ccccc23)o1 to Cc1ccc(C(=O)CSc2nnc(-c3c[nH]c4ccccc34)n2-c2ccccc2)cc1, the growth falls from 97.2% to 43.3%.

Compared with Cc1ccc2c(N)c(C(=O)Nc3ccc(OC(F)(F)F)cc3)sc2n1, COc1ccc2[nH]c(=O)c(CSc3ccccc3Nc3nccc(-c4ccc5c(c4)OCO5)n3)cc2c1 is higher in growth: 61.6% for the first, 74% for the second.

For O=C(NN1C(=O)/C(=C/C=C/c2ccc([N+](=O)[O-])o2)SC1=S)c1ccncc1, the growth was -30.4% (active).
